Compound activity: PubChem BioAssay, Paczesny and Yang Labs, IUPUI and University of Michigan
ST2 inh – blocks human ST2 binding to IL-33; Q01638; 78,000 compounds, 2.3% hits; inhibition, % for hits at 17 µM; AlphaLISA ST2-Fc/biotin-IL-33 interaction, 1 h; in the data active = inhibition above about 30%
Target sequence (Q01638 whole entry, looked up): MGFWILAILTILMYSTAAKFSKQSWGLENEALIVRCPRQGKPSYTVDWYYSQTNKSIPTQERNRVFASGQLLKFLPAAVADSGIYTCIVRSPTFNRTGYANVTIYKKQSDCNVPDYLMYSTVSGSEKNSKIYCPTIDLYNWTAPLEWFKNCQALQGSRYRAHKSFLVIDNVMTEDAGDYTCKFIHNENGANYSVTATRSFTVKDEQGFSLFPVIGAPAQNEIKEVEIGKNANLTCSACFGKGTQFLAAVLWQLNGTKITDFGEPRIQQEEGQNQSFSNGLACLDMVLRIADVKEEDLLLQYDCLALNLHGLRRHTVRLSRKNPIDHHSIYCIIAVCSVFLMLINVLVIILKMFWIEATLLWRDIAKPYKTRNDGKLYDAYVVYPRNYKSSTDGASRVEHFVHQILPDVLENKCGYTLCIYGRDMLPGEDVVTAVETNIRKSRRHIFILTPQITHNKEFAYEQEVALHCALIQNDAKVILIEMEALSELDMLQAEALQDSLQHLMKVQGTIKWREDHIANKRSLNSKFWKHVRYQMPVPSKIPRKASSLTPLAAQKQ
Each line names hits and unclear results; the compound was inactive in the other large screens. The entries come from a sample that favours hits as a whole.

O=C(CN1C(=O)c2ccccc2S1(=O)=O)Nc1cc(Cl)cc(Cl)c1	none
COc1ccccc1C(CCN)C1CCOC(C)(C)C1 (configuration not stated)	none
COc1ccc(-c2cc(C(=O)Nc3sc4c(c3C#N)CCC4)no2)cc1OC	none
N#Cc1nc(COc2ccccc2F)oc1N1CCCC1	ST2 inh 53%
Cc1ccc(S(=O)(=O)ON=C2C=CC(=O)C=C2)cc1	ST2 inh 47%
O=C1NC(=O)C(c2ccccn2)(C2CCNCC2)N1 (configuration not stated)	none
Cn1nc(C(=O)NCc2ccccc2-n2ccnc2)c2c1CCCC2	none
CC(C)Cn1cncc1CNc1cc(N2CCOCC2)nc(N)n1	none
CN1CC2(CCCN(C(=O)Cn3c(=O)oc4ccccc43)CC2)OC1=O (configuration not stated)	none
Cc1ccn2c(=O)cc(COc3cccc(NC(=O)c4ccc(C(C)(C)C)cc4)c3)nc2c1	none
CC(=NCc1ccccc1)c1c(O)[nH]c(=O)[nH]c1=O	none
O=C(c1cccc(N2CCNC2=O)c1)N1CC[C@@H](c2ccc(F)cc2)[C@H](O)C1	none
CCOc1ccccc1N1CCN(C2CC(=O)N(c3ccccc3)C2=O)CC1 (configuration not stated)	none
Cc1cc(C)c(C(=O)c2ccc(C(=O)N3CCOCC3)cc2)c(C)c1	none
O=[N+]([O-])c1ccccc1N[C@H]1O[C@H](CO)[C@@H](O)[C@H]1O	none
O=C(O)CCCC(=O)Nc1cccc(F)c1	none
Oc1oc(-c2ccccc2F)nc1C=Nc1cc(Cl)c(Cl)cc1Cl	none
O=C1CCCN2N=C(SCC(=O)Nc3ccc(Cl)c(Cl)c3)SC2=N1	none
CCOc1ccc(N2C(=O)S/C(=C\c3ccc(OC)cc3)C2=O)cc1	none
Cc1nn(-c2ccccc2)c2c1C(c1cccc([N+](=O)[O-])c1)C(C#N)=C(N)O2 (configuration not stated)	none
Cc1cc[n+](C2C(c3ccc(Br)cc3)C(C#N)=C([S-])NC2(O)C2CC2)cc1 (configuration not stated)	ST2 inh 55.0%
CC1=NN(c2ccccc2)C(=O)C1C(=O)c1ccc(F)cc1 (configuration not stated)	ST2 inh 37%
Cc1ccc(-c2ccnc(N(C)CCN3CCCCC3=O)n2)c(C)n1	none
COc1ccc(N2CSC3=C(C#N)C(c4ccccc4F)CC(=O)N3C2)c(OC)c1 (configuration not stated)	none
Cc1ccc(NCN2C(=O)S/C(=C/c3ccccc3)C2=O)cc1Cl	none
Cc1cc(C)c(Cn2cncn2)cc1CN1CC[C@H](CO)[C@@H](O)C1	none
CC(=O)N1CCC(N2C[C@H](O)C[C@H]2c2nc(-c3ccc4c(c3)OCO4)no2)CC1	ST2 inh 42.0%
O=C(CS(=O)(=O)c1cn(Cc2ccccc2Cl)c2ccccc12)NC1CCCCC1	ST2 inh 32%
CC(=O)c1ccc(NC(=O)O[C@@H]2CO[C@H]3[C@@H]2OC[C@@H]3NC(=S)Nc2ccccc2)cc1	ST2 inh 41.0%
OCCn1c(-c2ccc3c(c2)OCCO3)nc2ccccc21	none
Cn1cc(/C=C2\C(=O)NN(c3ccccc3)C2=O)c2ccccc21	none
CSc1ccc(C2Nc3ccccc3C(=O)N2c2ccc(C)cc2)cc1 (configuration not stated)	none
O=c1[nH]nc(C[N+](=O)[O-])c2ccccc12	ST2 inh 30%
CC(C)c1ccc(NC(=O)O[C@@H]2CO[C@H]3[C@@H]2OC[C@@H]3NC(=S)Nc2ccccc2)cc1	none
CCn1c(CC2CCN(C(=O)c3ccc(CN(C)C)o3)CC2)nn(C)c1=O	none
CCOC(=O)c1c(NC(=O)C(C)Oc2ccc(Cl)c(C)c2)sc(C)c1C (configuration not stated)	none
O=C(c1ccc2c(c1)ncn2C1CCCCC1)N1CCOCC1	none
O=c1[nH]c2nonc2nc1Nc1ccccc1	none
CCn1c(CC2CCNCC2)nn(CCOc2ccc(F)cc2)c1=O	none
C=C(C)COc1cccc(CNCc2cnc(C)cn2)c1	none
COc1ccc(N2CCN(C(=O)c3cc4cc5ccc(OC)cc5nc4s3)CC2)cc1	none
N.N.[Cl-].[Cl-].[Pt+4]	ST2 inh 77.0%
COCCOc1ccc(C(=O)N[C@@H]2CN(C(=O)NCc3ccccc3)CCC[C@H]2O)cc1	none
Cc1ccc2[nH]c3c(c2c1)CN(C(=O)C1CCCN(CC(N)=O)C1)CC3 (configuration not stated)	none
O=C(c1ccc(CS(=O)(=O)c2c(Cl)cccc2Cl)o1)N1CCCCCC1	none
CCOc1ccc(C2C(=O)c3ccccc3C2=O)cc1	none
CN1CCN(C(=O)Nc2ccc(Cl)cc2)CC1	none
COc1ccc(C(=O)N2C[C@H](O)[C@@H](N3CCC4(CC3)OCCO4)C2)cc1	none
CC1=C(C(=O)OC2CCCCC2)C(c2ccc(C(C)C)cc2)n2ncnc2N1 (configuration not stated)	none
O=[N+]([O-])c1ccc(N2CCN(c3ccccc3)CC2)c2ncccc12	ST2 inh 32%
CC1(C)CC(=O)C2=C(C1)Nc1cc(C(=O)c3ccccc3)ccc1NC2c1ccc2c(c1)OCO2 (configuration not stated)	none
COc1ccc(N(C)C)cc1	ST2 inh 32.0%
O=[N+]([O-])c1cccc(N=Cc2nc(-c3ccc(Br)cc3)oc2O)c1	none
Cc1ccc(Cl)cc1NS(=O)(=O)c1ccc2c(c1)CCN2C(=O)C1CC1	none
Cc1cc(C)cc(NS(=O)(=O)c2c(C)n[nH]c2C)c1	none
